Assay results reported in PubChem BioAssay (NCATS).
Records with an inconclusive call do not appear. Values without a mark were called inactive. The call rests on the fitted dose curve; in most records, active means well fitted cell-killing curve with a large enough effect; inconclusive means small, poorly fitted or top-dose-only effect, or effect the other way; inactive means flat fitted curve, though single readings scatter.

Each compound was assayed on SKOV3 (assay: Primary qHTS to identify gynecologic anti-cancer compounds using libraries of approved drugs and bioactive compounds (AID 1345084; further: nearly all actives have a fitted effect of over 55% in size)). Conditions: Gynecologic cancer cell panel viability, ATPlite luminescence, 48 h; series mostly up to 57.5 µM; activity change, negative = cytotoxicity: at the top concentration.
Method in brief: (§1)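 In this quantitative HTS, cell killing is estimated from loss of ATP-dependent luciferase light. Cells see five compound concentrations over a 48 h exposure.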
On the % scale 0 is the no-effect control and ±100 the full control effect.

| Structure (SMILES) | activity change, negative = cytotoxicity |
| --- | --- |
| CCOC(=O)C(CCc1ccccc1)NC1CSC(c2cccs2)CN(CC(=O)O)C1=O (stereo not drawn) | 0% |
| O=c1[nH]ccc2cc(OC3CCNCC3)ccc12 | -15.2% |
| C=C1CCC2C(C)(COC(C)=O)CCCC2(C)C1CCC(C)CC(=O)O (stereo not drawn) | 7.07% [at 38.5 µM] |
| C=C1C(O)CC2C(C(=O)O)=COC(O[C@@H]3O[C@H](COC(=O)/C=C/c4ccc(O)cc4)[C@@H](O)[C@H](O)[C@H]3O)C12 (stereo partly drawn) | 4.19% [at 25.3 µM] |
| NC1CCCCN(c2c(F)cc3c(=O)c(C(=O)O)cn(C4CC4)c3c2Cl)C1 (stereo not drawn) | 19.4% [at 25.3 µM] |
| CC(C)(O)/C=C/C1=CC(=O)[C@@](C)(O)C[C@H]1O | 3.85% |
| CC(=O)O[C@H]1C[C@@]2(C)[C@@H](CC[C@H]3[C@@]4(C)C=CC(=O)[C@@H](C)[C@@H]4[C@H](O)C(=O)[C@@]32C)/C1=C(/CCC=C(C)C)C(=O)O | -12.1% [at 25.3 µM] |
| C=C(C)[C@@H]1CC[C@]2(C)CC[C@]3(C)[C@H](CC[C@@H]4[C@@]5(C)CC[C@@H](O)C(C)(C)[C@@H]5CC[C@]43C)[C@@H]12 | 0.741% [at 25.3 µM] |
| CC1=CC(=O)CC(C)(C)C1CCC(C)O[C@@H]1O[C@H](CO[C@@H]2OC[C@@H](O)[C@H](O)[C@H]2O)[C@@H](O)[C@H](O)[C@H]1O (stereo partly drawn) | 2.37% [at 25.3 µM] |
| COC(=O)C[C@H]1[C@]2(C)C3=C(C)[C@H](c4ccoc4)C[C@H]3O[C@@H]2[C@H](OC(C)=O)C2[C@](C)(C(=O)OC)C=CC(=O)[C@@]21C (stereo partly drawn) | 11.8% [at 25.3 µM] |
| Cc1oc2ccccc2c1CNC(=O)NCc1cccs1 | 0% |
| C=C1[C@H](OC(C)=O)[C@H]2[C@@H](OC(C)=O)[C@](C)(OC(C)=O)C[C@]2(OC(C)=O)C(=O)[C@H](C)/C=C/C(C)(C)C(=O)[C@H](OC(=O)C(C)C)[C@H]1OC(C)=O | 29.1% [at 25.3 µM] |
| CCNCc1nc2c(N)nc3ccccc3c2n1CC(C)(C)O | 0% |
| CC(=O)O[C@]1(C(C)=O)CC[C@H]2[C@@H]3C[C@H](C)C4=CC(=O)C=C[C@]4(C)[C@@]3(F)[C@@H](O)C[C@@]21C | -29.8% |
| CS(=O)(=O)N(CC(=O)NCC1CC1)c1cc(C(F)(F)F)ccc1Cl | 1.28% |
| CC(C)CC(=O)O[C@@H]1OC=C(CO[C@@H]2O[C@H](CO)[C@@H](O)[C@H](O)[C@H]2O)[C@H]2[C@@H]3O[C@H]3[C@@](O)(CO)[C@@H]12 | 27.5% [at 25.3 µM] |

| Structure (SMILES) | activity change, negative = cytotoxicity |
| --- | --- |
| CNC12CC3C[C@@](C)(C1)C[C@](C)(C3)C2 | -0.999% |
| C=CC(C)(O)C(O)CC1C(C)(O)C(O)C(O)C2C(C)(C)CCCC21C (stereo not drawn) | 29.3% [at 38.5 µM] |
| N#C[C@@H]1CCCN1C(=O)CNC12CC3CC(CC(O)(C3)C1)C2 | 0% |
| CC(C)(O)/C=C/CC(C)(O)C1C(O)CC2(C)C3CCC4C(C)(C)C(=O)CCC4(C)C3CCC12C (stereo not drawn) | 5.46% [at 25.3 µM] |
| CC1OC2OC(=O)C3(C)CC4=C(CO)C5=C(CC(=O)C4(C)C(C1=O)C23)C(C)(C)OC(=O)C5 (stereo not drawn) | 0% [at 25.3 µM] |
| C[C@@H]1C(=O)O[C@H](C)[C@H]1CC(=O)[C@](C)(O)[C@H]1CC[C@@]2(O)C3=CC(=O)[C@@H]4C[C@@H](O)[C@@H](O)C[C@]4(C)C3CC[C@]12C (stereo partly drawn) | 17.3% [at 25.3 µM] |
| C=C[C@H]1[C@H](O[C@@H]2O[C@H](CO)[C@@H](O)[C@H](O)[C@H]2O)OC=C(C(=O)OC)[C@H]1C/C=C(/C=O)[C@@H]1C(C(=O)OC)=CO[C@@H](O[C@@H]2O[C@H](CO)[C@@H](O)[C@H](O)[C@H]2O)[C@@H]1C=C | 14.1% [at 25.3 µM] |
| Cc1cc2c(c(=O)[nH]1)OC(C(O)CC(C)C)O2 (stereo not drawn) | 19.6% |
| CC(C)=CCC/C(C)=C/Cc1ccc(O)c(C2OC(=O)c3cc(C(=O)O)cc(O)c32)c1O (stereo not drawn) | 1.23% [at 25.3 µM] |
| NC(=O)C(CCC(F)(F)F)N(Cc1ccc(-c2ncon2)cc1F)S(=O)(=O)c1ccc(Cl)cc1 (stereo not drawn) | -19.2% |
| COc1cc(C)c(C(=O)O[C@H]2[C@@H](OC(C)=O)[C@H](n3ccc(=O)[nH]c3=O)O[C@@H]2CO)c(OC)c1 | 5.64% [at 25.3 µM] |
| CC1=C(CCC(C)CC(=O)O)[C@@]2(C)CCCC(C)(C)C2CC1=O (stereo partly drawn) | 13% [at 38.5 µM] |
| C[C@@H]1O[C@@H](O[C@H]2[C@H](O)[C@@H](O)[C@H](OC3CCC4(C)C5CCC(C)(C(CO)OC6OC(CO)C(O)C(O)C6O)CC5=CCC4C3(C)C)O[C@@H]2CO)[C@H](O)[C@H](O)[C@H]1O (stereo partly drawn) | -4.71% [at 25.3 µM] |
| CC1(C)CCCC2(C)C=C(C(=O)O)C(O)CC12 (stereo not drawn) | -3.51% |
| CC12CCC3c4ccc(OC5OC(C(=O)O)C(O)C(O)C5O)cc4CCC3C1CCC2O (stereo not drawn) | 0% |

Each compound was assayed on Tov-21-G in the same assay as above. Conditions: Gynecologic cancer cell panel viability, ATPlite luminescence, 48 h; series mostly up to 57.5 µM; activity change, negative = cytotoxicity: at the top concentration.
Method in brief: as §1

| Structure (SMILES) | activity change, negative = cytotoxicity |
| --- | --- |
| C[C@@H]1O[C@@H](O[C@H]2[C@H](O[C@H]3CC[C@@]4(C)C(CC[C@]5(C)C4C=C[C@]46OC[C@@]7(CCC(C)(C)C[C@H]74)[C@@H](O)C[C@]65C)[C@]3(C)CO)O[C@H](CO)[C@@H](O)[C@@H]2O[C@@H]2O[C@H](CO)[C@@H](O[C@@H]3O[C@@H](C)[C@H](O)[C@@H](O)[C@H]3O)[C@H](O)[C@H]2O)[C@H](O)[C@H](O)[C@H]1O (stereo partly drawn) | -25.6% [at 11.6 µM] |
| Cc1ccccc1NC(=O)Nc1ccc(CC(=O)N(C)[C@@H](CC(C)C)C(=O)NCC[C@H](NC(=O)[C@@H]2CCCN2S(=O)(=O)c2cc(Cl)cc(Cl)c2)C(=O)O)cc1 | -0.755% [at 25.3 µM] |
| CCc1c(-c2ccccc2)c(-c2ccccc2)nn1-c1ccccc1-c1cccc(OCC(=O)O)c1 | 0.922% |
| COc1ccc(C(O)C(C)OC2OC(CO)C(O)C(O)C2O)cc1 (stereo not drawn) | 8.23% [at 38.5 µM] |
| CC(C)=C/C=C\[C@H](C)[C@H]1CC[C@]2(C)C[C@@H]3C(C)=CC(=O)C3/C(CO)=C\C[C@@H]12 (stereo partly drawn) | 2.41% [at 38.5 µM] |
| CC1CCC2(C(=O)O)CCC3(C)C(=CCC4C5(C)CCC(O)C(C)(CO)C5CCC43C)C2C1(C)O (stereo not drawn) | -5.04% [at 25.3 µM] |
| CC(=O)O[C@@H]1c2c3c(cc(O)c2C(=O)O[C@@H]1C)O[C@@]1(C)[C@@H](O)C[C@H]2C(C)(C)C(=O)C=C[C@]2(C)[C@@H]1C3 | -6.65% [at 25.3 µM] |
| C[C@@H]1O[C@@H](O[C@H]2[C@H](O)[C@@H](O)[C@H](OC[C@H]3O[C@@H](OC(=O)[C@]45CCC(C)(C)C[C@H]4C4=CCC6[C@@]7(C)CC[C@H](O[C@@H]8OC[C@H](O)[C@H](O[C@@H]9O[C@H](CO)[C@@H](O)[C@H](O)[C@H]9O)[C@H]8O)[C@@](C)(CO)C7CC[C@@]6(C)[C@]4(C)CC5)[C@H](O)[C@@H](O)[C@@H]3O)O[C@@H]2CO)[C@H](O)[C@H](O)[C@H]1O (stereo partly drawn) | 8.55% [at 6.55 µM] |
| CCOC(=O)C(CCc1ccccc1)NC1CSC(c2cccs2)CN(CC(=O)O)C1=O (stereo not drawn) | 5.66% |
| O=c1[nH]ccc2cc(OC3CCNCC3)ccc12 | -7.28% |
| C=C1CCC2C(C)(COC(C)=O)CCCC2(C)C1CCC(C)CC(=O)O (stereo not drawn) | 0.0963% [at 38.5 µM] |
| C=C1C(O)CC2C(C(=O)O)=COC(O[C@@H]3O[C@H](COC(=O)/C=C/c4ccc(O)cc4)[C@@H](O)[C@H](O)[C@H]3O)C12 (stereo partly drawn) | 0.0111% [at 25.3 µM] |
| NC1CCCCN(c2c(F)cc3c(=O)c(C(=O)O)cn(C4CC4)c3c2Cl)C1 (stereo not drawn) | 3.56% [at 25.3 µM] |
| CC(C)(O)/C=C/C1=CC(=O)[C@@](C)(O)C[C@H]1O | -1.4% |
| CC(=O)O[C@H]1C[C@@]2(C)[C@@H](CC[C@H]3[C@@]4(C)C=CC(=O)[C@@H](C)[C@@H]4[C@H](O)C(=O)[C@@]32C)/C1=C(/CCC=C(C)C)C(=O)O | -12.4% [at 25.3 µM] |
| C=C(C)[C@@H]1CC[C@]2(C)CC[C@]3(C)[C@H](CC[C@@H]4[C@@]5(C)CC[C@@H](O)C(C)(C)[C@@H]5CC[C@]43C)[C@@H]12 | -12.7% [at 25.3 µM] |

| Structure (SMILES) | activity change, negative = cytotoxicity |
| --- | --- |
| CC1=CC(=O)CC(C)(C)C1CCC(C)O[C@@H]1O[C@H](CO[C@@H]2OC[C@@H](O)[C@H](O)[C@H]2O)[C@@H](O)[C@H](O)[C@H]1O (stereo partly drawn) | -4.72% [at 25.3 µM] |
| COC(=O)C[C@H]1[C@]2(C)C3=C(C)[C@H](c4ccoc4)C[C@H]3O[C@@H]2[C@H](OC(C)=O)C2[C@](C)(C(=O)OC)C=CC(=O)[C@@]21C (stereo partly drawn) | 3.74% [at 25.3 µM] |
| Cc1oc2ccccc2c1CNC(=O)NCc1cccs1 | 2% |
| C=C1[C@H](OC(C)=O)[C@H]2[C@@H](OC(C)=O)[C@](C)(OC(C)=O)C[C@]2(OC(C)=O)C(=O)[C@H](C)/C=C/C(C)(C)C(=O)[C@H](OC(=O)C(C)C)[C@H]1OC(C)=O | 1.64% [at 25.3 µM] |
| CCNCc1nc2c(N)nc3ccccc3c2n1CC(C)(C)O | -12.1% |
| CC(=O)O[C@]1(C(C)=O)CC[C@H]2[C@@H]3C[C@H](C)C4=CC(=O)C=C[C@]4(C)[C@@]3(F)[C@@H](O)C[C@@]21C | 6.05% |
| CS(=O)(=O)N(CC(=O)NCC1CC1)c1cc(C(F)(F)F)ccc1Cl | 15.3% |
| CC(C)CC(=O)O[C@@H]1OC=C(CO[C@@H]2O[C@H](CO)[C@@H](O)[C@H](O)[C@H]2O)[C@H]2[C@@H]3O[C@H]3[C@@](O)(CO)[C@@H]12 | 6.77% [at 25.3 µM] |
| CNC12CC3C[C@@](C)(C1)C[C@](C)(C3)C2 | -17.5% |
| C=CC(C)(O)C(O)CC1C(C)(O)C(O)C(O)C2C(C)(C)CCCC21C (stereo not drawn) | 5.67% [at 38.5 µM] |
| N#C[C@@H]1CCCN1C(=O)CNC12CC3CC(CC(O)(C3)C1)C2 | -9.55% |
| CC(C)(O)/C=C/CC(C)(O)C1C(O)CC2(C)C3CCC4C(C)(C)C(=O)CCC4(C)C3CCC12C (stereo not drawn) | 0.744% [at 25.3 µM] |
| CC1OC2OC(=O)C3(C)CC4=C(CO)C5=C(CC(=O)C4(C)C(C1=O)C23)C(C)(C)OC(=O)C5 (stereo not drawn) | 4.02% [at 25.3 µM] |
| C[C@@H]1C(=O)O[C@H](C)[C@H]1CC(=O)[C@](C)(O)[C@H]1CC[C@@]2(O)C3=CC(=O)[C@@H]4C[C@@H](O)[C@@H](O)C[C@]4(C)C3CC[C@]12C (stereo partly drawn) | 11% [at 25.3 µM] |
| C=C[C@H]1[C@H](O[C@@H]2O[C@H](CO)[C@@H](O)[C@H](O)[C@H]2O)OC=C(C(=O)OC)[C@H]1C/C=C(/C=O)[C@@H]1C(C(=O)OC)=CO[C@@H](O[C@@H]2O[C@H](CO)[C@@H](O)[C@H](O)[C@H]2O)[C@@H]1C=C | 5.36% [at 25.3 µM] |
| Cc1cc2c(c(=O)[nH]1)OC(C(O)CC(C)C)O2 (stereo not drawn) | 16% |
